In the library only some 1.2% were active in any assay of this set; here they are far more common.
NTR1 ag = NTR1 (human) agonism. P30989. NTR1-U2OS beta-arrestin-GFP spot imaging, agonist mode. activation, % at 20 µM. 330,000 tested, 0.17% active. AID 493036;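 active = activation at or above 40% of the spot to cytoplasm intensity ratio, with at least 20 cells analyzed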
Target sequence (P30989 whole entry, looked up): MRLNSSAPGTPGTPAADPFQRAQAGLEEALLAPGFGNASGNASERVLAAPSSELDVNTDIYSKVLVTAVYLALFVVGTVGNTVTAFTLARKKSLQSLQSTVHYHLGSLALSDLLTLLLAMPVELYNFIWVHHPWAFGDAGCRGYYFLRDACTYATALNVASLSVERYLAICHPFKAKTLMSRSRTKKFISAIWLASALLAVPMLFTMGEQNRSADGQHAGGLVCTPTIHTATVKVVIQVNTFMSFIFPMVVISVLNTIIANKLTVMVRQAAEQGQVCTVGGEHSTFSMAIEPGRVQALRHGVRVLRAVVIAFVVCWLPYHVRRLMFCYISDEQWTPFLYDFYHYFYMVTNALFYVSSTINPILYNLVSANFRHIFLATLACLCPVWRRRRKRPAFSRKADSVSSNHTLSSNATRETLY
Platelet DG rel = platelet dense granule release activity; human platelet-rich plasma, SFLLRN dense granule ATP release, luminescence; inhibition, %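 (compounds screened at 7.5 µM in platelet-rich plasma)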; 300,000 tested, 0.22% active;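 active = mean replicate score, as percent of positive control, at or above 50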
MIN6 prolif-1 = induces beta-cell replication in MIN6 cells. MIN6 cells proliferation, ATPlite luminescence, 48 h; cells starved in 0.2% serum; 100% = growth in 10% serum. proliferation, % at 10 µM. AID 2380. 330,000 tested, 0.29% active;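 active = compounds whose signal lies at least 3.5 SD above the mean of all wells on their plate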
GRK2 inh = inhibitors of human GRK2 displacing RNA aptamer; 330,000 tested, 0.59% active; P25098; bead flow cytometry, FAM-aptamer displacement from GRK2; inhibition of aptamer binding, % at 10 µM;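 active = inhibition of aptamer binding above 40%, roughly 3 SD of noise, on plates passing a quality check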;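 note: median bead fluorescence of bound FAM aptamer so fluorescent compounds give negative values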
MIN6 prolif-2 = confirmation of inducers of beta-cell replication in MIN6 cells; shares compounds with MIN6 prolif-1; MIN6 beta-cell proliferation, ATPlite luminescence, 48 h; cells kept in 0.2% serum; scaled between 0.2% and 10% serum; proliferation increase, % at 50 µM; 920 tested, under 10 active;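 active = proliferation increase above 40% at any of the four tested concentrations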
GRK2 inh confirm = human GRK2 inhibition confirmation, cherry pick 1. shares compounds with GRK2 inh. bead-bound GRK2, FAM-aptamer displacement, flow cytometry. aptamer displacement, % at 10 µM. 2,000 tested, 4% active. AID 504451;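 active = aptamer displacement above 40%, near three times the noise of non-fluorescent compounds, on plates passing quality checks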;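 note: negative values mostly reflect intrinsic compound fluorescence rather than true enhancement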
Aptamer quench SP = counter-screen for GRK2 aptamer inhibitors: fluorescent aptamer quenchers. fluorescence response (% of DMSO), % at 10 µM. AID 504580. shares compounds with GRK2 inh. 2,000 tested, under 10 active. Carboxyfluorescein RNA aptamer on beads, flow cytometry quenching; hits give low values;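 active = compounds that quench the bead-bound fluorescent RNA probe, cutting fluorescence to under half of the solvent control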;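 note: counterscreen run without GRK2 so only probe quenching by compound is measured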
Of the large screens only hits and unclear results are named; the others gave an inactive call (follow-up assays come after a bar, where shown).

O=C(NN1C(=O)/C(=C/C=C/c2ccco2)SC1=S)c1ccccc1O	none | GRK2 inh confirm inactive | Aptamer quench SP inactive
CCN(CC)c1nc(C)nc2c1sc(=S)n2C	MIN6 prolif-1 8.0 | MIN6 prolif-2 inactive
CC(=O)N1c2ccc(S(=O)(=O)N3CCCC3)cc2CC1C(=O)NC(C)C (configuration not stated)	MIN6 prolif-1 13 | MIN6 prolif-2 inactive
COC(=O)c1c(NC(=O)Cc2cccs2)sc(C)c1C	none
CCOC(=O)C1CSc2[nH]c(=O)sc2C1c1ccccc1 (configuration not stated)	MIN6 prolif-1 12 | MIN6 prolif-2 inactive
NC(=O)C1CCN(CC(=O)Nc2ccccc2Sc2ccc(Cl)cc2)CC1	none
OCCC1CN(Cc2ccccc2O)CCN1CCc1ccccc1 (configuration not stated)	MIN6 prolif-1 7.9 | MIN6 prolif-2 inactive
O=C(Nc1ccccc1Br)c1cccc2ccccc12	MIN6 prolif-1 8.7 | MIN6 prolif-2 inactive
CCOC(=O)C1CCCCN1Cc1ccc(OC)c(OC)c1 (configuration not stated)	MIN6 prolif-1 8.0 | MIN6 prolif-2 inactive
COc1ccc(-c2nn3c(C4CCCCC4)nnc3s2)cc1OC	MIN6 prolif-1 9.1 | MIN6 prolif-2 inactive
O=C(CSc1nnc(CNC(=O)c2cccs2)o1)Nc1cccc(C(F)(F)F)c1	MIN6 prolif-1 5.1 | MIN6 prolif-2 inactive
Cc1cc([N+](=O)[O-])nn1CCCC(=O)NCc1ccc(F)cc1	none
Cc1cccc(N(Cc2cc3ccc(C)cc3[nH]c2=O)S(=O)(=O)c2ccccc2)c1	none
Cc1cc(NC(=O)CSc2c3c(nc4ccccc24)CCC3)no1	MIN6 prolif-1 16 | MIN6 prolif-2 inactive
CC(=O)c1cc(CCC(=O)NC2CCCCCC2)oc1C	none
CCCOc1ccc(NC(=O)C2CC(=O)N(C)C(=Nc3cccc(OC)c3)S2)cc1 (configuration not stated)	none
O=C(Cn1c(=O)c2cccn2c2ccc(F)cc21)NCCCN1CCN(c2ccccc2F)CC1	none | GRK2 inh confirm inactive | Aptamer quench SP inactive
COc1cccc(NC(=O)CSc2nc(C3CC3)nc3ccccc23)c1	none
CCc1nc2sccc2c(=O)[nH]1	none
O=C(c1ccc2nccnc2c1)N1CCN(c2cccc(C(F)(F)F)c2)CC1	none (no result: Platelet DG rel)
C=C[C@@]1(C)CC(=O)[C@]2(O)[C@@]3(C)[C@@H](O)CCC(C)(C)[C@@H]3[C@H](O)[C@H](OC(C)=O)[C@@]2(C)O1	Platelet DG rel 90, MIN6 prolif-1 17 | MIN6 prolif-2 inactive
NS(=O)(=O)c1ccc(NC(=O)/C(=C/c2ccncc2)NC(=O)c2ccccc2)cc1	none
O=c1c2ccccc2ncn1CCCCOc1ccc(Br)cc1	none
COc1cccc(/C=N/NC(=O)CC2C(=O)NN=C2C)c1O (configuration not stated)	GRK2 inh 66 | GRK2 inh confirm inactive | Aptamer quench SP inactive
O=C(NCc1ccco1)C1(S(=O)(=O)c2ccccc2)CC=CC1	none
OCCC1CN(Cc2cc3ccccc3o2)CCN1Cc1ccc(F)cc1 (configuration not stated)	none
O=C(NCc1ccccc1)c1cccc(NC(=O)C2CCC2)c1	none (no result: NTR1 ag, Platelet DG rel, MIN6 prolif-1, GRK2 inh) | GRK2 inh confirm inactive | Aptamer quench SP inactive
O=C(c1cccc([N+](=O)[O-])c1)N1CCCC(C(=O)N2CCc3ccccc3C2)C1 (configuration not stated)	MIN6 prolif-1 6.0 | MIN6 prolif-2 inactive
CN(C)C(CNc1ccc(S(C)(=O)=O)cc1[N+](=O)[O-])c1ccccc1 (configuration not stated)	none
Cc1cccc(N2CCN(C(=S)NC3CCCCC3)CC2)c1C	MIN6 prolif-1 7.9 | MIN6 prolif-2 inactive
CCN(Cc1ccccc1)S(=O)(=O)c1ccc(S(=O)(=O)N(Cc2cccc(OC)c2)CC2CCCO2)cc1 (configuration not stated)	none
CC1CCN(C(CNS(=O)(=O)c2ccccc2)c2ccccc2)CC1 (configuration not stated)	none (no result: Platelet DG rel)
O=C(CCNS(=O)(=O)c1ccc(Br)cc1)NCCc1ccccc1	none
COC(=O)c1[nH]c2ccc(C)cc2c1NC(=O)CN1CCCc2ccccc21	GRK2 inh 89 | GRK2 inh confirm inactive | Aptamer quench SP inactive
COc1cc(C(=O)NCCCc2ccccc2)cc(OC)c1OC	none
O=C(CN(Cc1ccc(F)cc1)C(=O)CCC(=O)Nc1ccccn1)NCc1ccco1	GRK2 inh 100 | GRK2 inh confirm inactive | Aptamer quench SP inactive
COCCCn1c(-c2ccc(OC)cc2)nc2c1c(=O)[nH]c(=O)n2Cc1ccccc1	MIN6 prolif-1 0.0 | MIN6 prolif-2 inactive
COc1ccc(NC(=O)CCn2cccc2)c(OC)c1	none
CCC(C)(C(=O)NC1CCCC1)N(Cc1ccco1)C(=O)Cc1cccs1 (configuration not stated)	MIN6 prolif-1 12 | MIN6 prolif-2 inactive
Cc1ccc(N(CC(=O)NC2CCCC2)C(=O)CCC(=O)Nc2nccs2)c(C)c1	MIN6 prolif-1 21 | MIN6 prolif-2 inactive
CCOc1ccccc1NC(=O)C(OC(=O)c1ccc(NC(=O)CC#N)cc1)c1ccccc1 (configuration not stated)	none
CCCc1nc(Cl)c(C#N)c2c1CCCC2	MIN6 prolif-1 9.0 | MIN6 prolif-2 inactive
CCOc1ccc(CCNS(=O)(=O)c2ccc3c(c2)N(C(C)=O)CCO3)cc1OCC	MIN6 prolif-1 15 | MIN6 prolif-2 inactive
COc1cccc(C2=NO[C@@H]3C(=O)N(Cc4ccccc4)C(=O)[C@H]23)c1OC	none
Cc1cc2nc(C)c(=O)n(C)c2cc1C	MIN6 prolif-1 7.3 | MIN6 prolif-2 inactive
CC1(c2ccc3c(c2)OCO3)NC(=O)N(CC(=O)Nc2ccccc2[N+](=O)[O-])C1=O (configuration not stated)	MIN6 prolif-1 14 (no result: Platelet DG rel, GRK2 inh) | MIN6 prolif-2 inactive
C=CCOc1ccc(-c2nc3c(c(=O)[nH]c(=O)n3Cc3ccccc3)n2CCCOC)cc1	none
O=C(c1cccc(C(=O)N2CCN(c3ncccn3)CC2)c1)N1CCN(c2ncccn2)CC1	none
CCOC(=O)Cn1c(=O)n(Cc2ccco2)c(=O)c2ccc(C(=O)NC3CCCC3)cc21	Platelet DG rel 90, MIN6 prolif-1 12, GRK2 inh 86 | MIN6 prolif-2 inactive | GRK2 inh confirm inactive | Aptamer quench SP inactive
Cc1ccc(-c2nc(CS(=O)(=O)CC(=O)N3CCc4ccccc4C3)c(C)o2)cc1	none
Cc1ccc(NC(=O)c2noc3c2CCCCC3)cc1	none
Cc1cc(/C=N/NC(N)=O)c(C)c(CO)c1	GRK2 inh 77 | GRK2 inh confirm inactive | Aptamer quench SP inactive
Cc1cc(NC(=O)c2c(-c3c(Cl)cccc3Cl)noc2C)n(C)n1	MIN6 prolif-1 6.8 | MIN6 prolif-2 inactive
COc1ccc(NS(=O)(=O)c2ccc(C)cc2)c([N+](=O)[O-])c1	none
COCCn1c(-c2ccc3ccccc3c2)nc2c1c(=O)[nH]c(=O)n2CC(C)C	MIN6 prolif-1 9.0 | MIN6 prolif-2 inactive
O=C(NNC(=O)c1ccc(O)c(Cl)c1)c1cccc(S(=O)(=O)N2CCOCC2)c1	none

Screens deposited in PubChem BioAssay by several laboratories.
